This is a sample that favours compounds with a hit; in the whole collection about 21% have one here.
Pf growth 48h = inhibits P. falciparum growth in the first generation, 48 h | Potency, µM (titrated, usually from 28.7 µM), usual class: inhibitors | 310,000 compounds, 5.9% hits | AID 504832 | P. falciparum luciferase growth in erythrocytes, 48 h
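Cell-based growth assay: transgenic P. falciparum expressing firefly luciferase, cultured in red cells within RPMI 1640 containing 0.5% w/v Albumax, 24 mM bicarbonate and gentamycin. A drop in luciferase activity indicates inhibition.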
Shiga toxin inh = inhibitors of Shiga toxin in Vero cells; Vero cells, Shiga toxin protein synthesis inhibition reporter; AID 2315; 290,000 compounds, 9.2% hits; inhibition, % at 38.7 µM; in the data active = inhibition mostly above about 28%, no sharp cut-off; inactive = mostly below about 43%
CHX counter = counter-screen hit for Shiga toxin inhibitors, cycloheximide | cell reporter, cycloheximide protein synthesis inhibition counterscreen | max response, % | 300,000 compounds, 12% hits | AID 2314; in the data active = max response mostly above about 13%, no sharp cut-off; inactive = mostly below about 14%; note: read at 38.3 µM for the half of the compounds with a filed dose
NS1 function inh = inhibitors of influenza NS1 protein function; Potency, µM (top dose mostly 46.1 µM); 270,000 compounds, 0.4% hits; AID 2326; calls by dose curve; note: actives are rising curves; nearly all actives have a fitted effect of over 50% in size
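Growth recovery, yeast-based: influenza A NS1 expressed in S. cerevisiae causes slow growth, and suppressors are detected by OD600. The parent strain without NS1 is used as positive control.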
Pf growth 96h = inhibits malaria parasite growth, 96 h | 320,000 compounds, 6.9% hits | Potency, µM (highest dose often 28.7 µM), usual class: inhibitors | P. falciparum luciferase reporter growth, 96 h
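Erythrocytes infected with luciferase-expressing P. falciparum were dispensed at 2% hematocrit and 0.05% parasitemia (final), then incubated with compounds 96 hours at 37 C in 5% CO2. Luminescence after detection reagent addition reported growth.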
Giardia FBPA inh = Giardia lamblia aldolase inhibition; 290,000 compounds, 0.71% hits; purified Giardia FBPA; AID 2451; Potency, µM (top dose mostly 59.6 µM), hits mostly inhibitors; A8B2U2; note: nearly all actives have a fitted effect of over 55% in size
Target sequence (A8B2U2 whole entry, looked up): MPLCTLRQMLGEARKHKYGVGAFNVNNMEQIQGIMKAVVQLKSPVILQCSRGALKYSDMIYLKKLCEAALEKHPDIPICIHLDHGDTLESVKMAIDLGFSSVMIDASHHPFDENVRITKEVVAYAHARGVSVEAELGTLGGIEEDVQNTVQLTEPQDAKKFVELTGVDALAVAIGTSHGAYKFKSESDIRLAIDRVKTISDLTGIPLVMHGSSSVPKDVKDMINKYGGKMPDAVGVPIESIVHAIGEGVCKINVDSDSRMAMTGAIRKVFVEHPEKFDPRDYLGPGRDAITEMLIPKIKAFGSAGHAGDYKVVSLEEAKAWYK
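40 nM FBPA preincubated 10 min at RT with compound (up to 57.5 uM final), then substrate plus GAPDH/TPI/NAD/arsenate coupling and diaphorase/resazurin added. Fluorescence read after 20 min at RT, 525/598 nm.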
Of the large screens only hits and unclear results are named; the others gave an inactive call. Unless noted, calls come from the whole dose curve; as a rule, active = well fitted curve in the direction sought with a large enough effect; inconclusive = small, poorly fitted or top-dose-only effect, or another doubt; inactive = no such curve, though single readings can be large; an effect the other way counts as inactive or inconclusive.

CC1CC(OC(=O)C(O)c2ccccc2)CC(C)(C)C1 (configuration not stated)	none (no result: NS1 function inh)
CCOC(=O)C1=C(NC(=O)c2ccc(Br)o2)Nc2ccccc2N=C1	Pf growth 48h 1.65µM, Pf growth 96h 1.85µM
CC(=O)Nc1ccc(C(=O)Nc2nc(-c3ccccn3)cs2)cc1	Pf growth 48h inconclusive, Pf growth 96h inconclusive, Giardia FBPA inh inconclusive
O=C(NN=C1CCCCCC1)c1c[nH]c2ccccc12	Shiga toxin inh active
C/C(=N/NS(=O)(=O)c1ccc(Cl)cc1)c1cccc(NC(=O)c2ccncc2)c1	Pf growth 48h inconclusive
COC(=O)C1(NC(=O)NC2CCCCC2)CCCCC1	none
COc1ccccc1/C=N/n1c(N)c(S(=O)(=O)c2cccs2)c2nc3ccccc3nc21	Pf growth 48h 6.57µM (no result: Pf growth 96h)
O=C(O)c1ccccc1NS(=O)(=O)c1ccc2ccccc2c1	CHX counter 33.0, NS1 function inh inconclusive
COCCn1cnc2c1c(=O)[nH]c(=O)n2Cc1ccccc1	Pf growth 96h inconclusive
Cc1ccc(NC2=CC(=O)CC(c3ccco3)C2)c(N)c1 (configuration not stated)	Pf growth 48h inconclusive, Shiga toxin inh 79, CHX counter 37
CN(C)Cc1cc(C(C)(C)C)cc(CNC2CCCCC2)c1O	none (no result: Pf growth 48h, Shiga toxin inh, CHX counter, Pf growth 96h, Giardia FBPA inh)
COc1ccc(N2C(=NC(=O)CC3CCCCC3)SC3CS(=O)(=O)CC32)cc1 (configuration not stated)	none
C=CCC(O)c1ccccc1 (configuration not stated)	none (no result: Pf growth 48h, Shiga toxin inh, CHX counter, NS1 function inh, Pf growth 96h)
NS(=O)(=O)c1ccc(CCNC(=O)NC23CC4CC(CC(C4)C2)C3)cc1	none
C=CCc1cccc(/C=N/NC(=O)c2ccccc2OC)c1O	Pf growth 48h inconclusive, Shiga toxin inh 135, CHX counter 30, Pf growth 96h inconclusive, Giardia FBPA inh inconclusive (no result: NS1 function inh)
O=C(NCc1nc(-c2ccccc2)no1)Nc1ccc(F)cc1	Pf growth 96h inconclusive
CC(C)(C)C1CCc2c(sc(NC(=O)c3cccs3)c2C(N)=O)C1 (configuration not stated)	Shiga toxin inh 63, CHX counter 32
COc1cccc(OC)c1C(=O)NC(=S)Nc1ccc2oc(=O)ccc2c1	Pf growth 48h 3.3µM, Pf growth 96h 1.9µM
COc1c2c(cc3c1C(c1c(O)c4ccccc4oc1=O)N(C)CC3)OCO2 (configuration not stated)	none (no result: Pf growth 48h, Shiga toxin inh, CHX counter, NS1 function inh, Pf growth 96h)
COc1cccc(C(=O)NC2CCN(C(=O)N3c4ccccc4Sc4ccccc43)CC2)c1	Pf growth 48h 8.28µM, Pf growth 96h 5.22µM
O=C(NCc1ccc(Cl)cc1)c1ncn[nH]1	none
COc1cccc(N=Nc2c(N)[nH][nH]c2=O)c1	Shiga toxin inh 59, CHX counter 55
CN1C[C@@H]2C(c3ccc(Cl)nc3)C3(c4ccccc4)CC2(C3)[C@H]1c1ccccc1 (some centres not stated)	Pf growth 48h 9.3µM, Pf growth 96h 13µM
Cc1cccc(Nc2ccc([N+](=O)[O-])cn2)c1	Pf growth 48h inconclusive, Shiga toxin inh 63, CHX counter 25
Cc1ccc2c(c1)N(CC(=O)N1CCN(c3nc4ccccc4s3)CC1)C(=O)C(C)O2 (configuration not stated)	Pf growth 96h inconclusive
COc1ccc(S(=O)(=O)N2CCN(C(=O)c3ccc(=O)[nH]n3)CC2)cc1OC	none (no result: Shiga toxin inh, CHX counter, NS1 function inh, Giardia FBPA inh)
COc1ccc(C(=O)Cn2ccsc2=NC(C)=O)cc1	none (no result: NS1 function inh)
C=CCOc1ccc(CNC(C)(C)C)cc1OC	none
Cc1cc(C)n2nc(C(=O)OCC(=O)Nc3ccc4c(c3)OCO4)nc2n1	none (no result: Pf growth 96h)
COc1ccc(N2CCN(C(=O)CCCSc3nc4ccccc4[nH]3)CC2)cc1	Pf growth 96h 9.3µM (no result: Pf growth 48h)
CCOC(=O)N1CCC(N2CCN(S(=O)(=O)c3ccc4ccccc4c3)CC2)CC1	Pf growth 96h 12µM, Giardia FBPA inh inconclusive (no result: Pf growth 48h)
CCn1cc([N+](=O)[O-])c(C(=O)Nc2ccc3c(c2)OCCO3)n1	Shiga toxin inh 47, CHX counter 38, NS1 function inh inconclusive
CN(C1CCCCC1)C(CNS(=O)(=O)c1ccc(Cl)cc1)c1ccccc1 (configuration not stated)	Pf growth 48h inconclusive, Pf growth 96h inconclusive
COc1cccc(CNc2nccs2)c1O	CHX counter 24 (no result: Shiga toxin inh)
Cn1nccc1C(=O)NC(=S)Nc1sc2c(c1C#N)CCCCC2	none
CS(=O)(=O)Nc1cccc(C2=NN(C(=O)c3cccc([N+](=O)[O-])c3)C(c3cccs3)C2)c1 (configuration not stated)	none
COc1ccc(-n2c(SCC(=O)Nc3ccccc3C)nc(O)c(Cc3ccccc3)c2=O)cc1	Pf growth 96h inconclusive (no result: Giardia FBPA inh)
C[C@@]12C=Cc3occc3[C@H]1CC[C@]13CC(=O)[C@@H](CC[C@H]12)C3	none (no result: Pf growth 48h, NS1 function inh, Pf growth 96h)
O=C(Nc1nnc(C2CC2)s1)C1CCCCC1	none (no result: Shiga toxin inh, CHX counter, NS1 function inh, Giardia FBPA inh)
CCN(CC)CCn1c(NC(=O)c2ccc(Cl)cc2)nc2ccccc21	CHX counter 19, Pf growth 96h 3.7µM (no result: Pf growth 48h)
COC(=O)c1cc(S(=O)(=O)N2CCN(c3ccc(F)cc3)CC2)cn1C	Pf growth 96h 9.28µM (no result: Giardia FBPA inh)
Cc1ccc(-c2noc(CNc3ccccc3)n2)cc1	Shiga toxin inh 64, CHX counter 37
CC(=O)Oc1ccc(/C=C(\NC(=O)c2ccco2)C(=O)NCc2ccco2)cc1	none (no result: Giardia FBPA inh)
CC(NS(=O)(=O)c1ccccc1)C(=O)NC1CCCC1 (configuration not stated)	Pf growth 96h inconclusive (no result: Giardia FBPA inh)
Cc1cc(C)cc(NC(=O)c2cc(C)n(Cc3cccs3)c2C)c1	Shiga toxin inh 53, CHX counter 49
COCCn1c(-c2cccs2)nc2nc3ccccc3nc21	Pf growth 48h inconclusive, CHX counter 12.8
CC#CCN1c2ccccc2[C@]23C[C@@H](C(=O)OC)N(C(=O)CC(C)C)C2=NC(C(=O)OC)=C(C(=O)OC)[C@H]13	none (no result: Pf growth 48h, Shiga toxin inh, CHX counter, NS1 function inh, Pf growth 96h)
Clc1ccc(SCc2cn3ccsc3n2)cc1	CHX counter 51, Pf growth 96h 10µM
COC(=O)c1cccc(NC(=O)/C=C/c2ccc3c(c2)OCO3)c1	Shiga toxin inh 21.3, CHX counter 42.7
CCCc1nc2ccccc2n1CCc1ccccc1	Pf growth 48h 3.29µM, Pf growth 96h 3.7µM
COc1ccc(NC(=S)N(CCCN2CCC(C)CC2)Cc2cccs2)cc1	Pf growth 96h 5.9µM (no result: NS1 function inh)
CCn1c(SCC(=O)Nc2cc(C)on2)nc2sc(C)c(C)c2c1=O	Pf growth 96h 12µM
CCCCCCCNC(=O)C1(CC2CC(c3ccc(Cl)cc3)=NO2)CCN(C(=O)c2ccccc2)CC1 (configuration not stated)	Pf growth 48h inconclusive, Pf growth 96h 9.3µM
Oc1ccc(CNC2CCCCC2)cc1	Pf growth 48h 11.7µM (no result: Pf growth 96h)
CCc1nc(SCc2ccc(F)cc2)n[nH]1	Shiga toxin inh 88.1, CHX counter 31.2
O=C(Nc1cccc(-c2ccc(N3CCCCC3)nn2)c1)c1ccc(Br)o1	Pf growth 48h inconclusive (no result: Shiga toxin inh, CHX counter, NS1 function inh, Giardia FBPA inh)
Cc1ccc(-n2ncc3c2CC(C)(C)CC3NC(=O)c2ccncc2)cc1 (configuration not stated)	Pf growth 96h inconclusive
O=C1CN(C(=O)c2cc3ccccc3o2)c2ccccc2N1	Shiga toxin inh 41.5, CHX counter 18.1, Pf growth 96h inconclusive
CC(c1nccs1)N(C)C(=O)c1cn(Cc2cccc3ccccc23)nn1 (configuration not stated)	Shiga toxin inh 123, CHX counter 40
